Drawing on PubChem BioAssay (NCI), this text covers growth for eight compounds.

Test systems include NCI-H23 lung; NCI-H226 lung; NCI-H322M lung; HOP-62 NSCLC; NCI-H460 lung; HOP-92 NSCLC; A549/ATCC NSCLC; 786-0 renal; COLO 205 colon; DU-145 prostate; K-562 leukemia; MALME-3M melanoma; MDA-MB-231 breast; RXF 393 renal; SF-268 CNS; SF-295 CNS; SF-539 CNS; UACC-257 melanoma; M14 melanoma; NCI-H522 lung.
Assay in all cases: NCI-60 one-dose screen, 48 h (100 = growth as untreated, 0 = no growth, -100 = all killed)
Holding throughout (conditions): 10 µM unless noted

Compounds without any hit were thinned out: in the full panel of roughly 83,000, 20% have a hit.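 Cells were grown in 96-well plates and exposed to the test compound at a single concentration for 48 hours; results are reported as percent growth, with values below 10 considered active.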 Unmarked numbers belong to inactive results. The source made the active and inactive calls.

Regarding `BrC(Br)(Br)c1cnc2ccccc2n1`, the growth in the assay with NCI-H23 lung is 64.2%; with NCI-H226 lung it was 21.3%; with NCI-H322M lung, 74.9%; in the assay with HOP-62 NSCLC, 60%; in the assay with NCI-H460 lung it was 8.61% (active); in the assay on HOP-92 NSCLC, 7.52% (active). Moreover, the growth in the assay with A549/ATCC NSCLC is 34.6%; with 786-0 renal, 67.7%; with COLO 205 colon, -86.4% (active); with DU-145 prostate, 4.36% (active); in the assay with K-562 leukemia, 1.19% (active); in the assay with MALME-3M melanoma, -10.4% (active). Also, the growth is 46% in the assay with MDA-MB-231 breast; -31.5% (active) in the assay on RXF 393 renal; 54.5% with SF-268 CNS; 74.3% in the assay on SF-295 CNS; 27.2% in the assay on SF-539 CNS; 39.9% in the assay with UACC-257 melanoma. Also, the growth with M14 melanoma was 42.9%.

Regarding `CCN(CC)CCCC(C)Nc1cc(-c2cccc(OC(F)(F)F)c2)nc2ccc(N3CCCC3)cc12` (stereo not drawn), the growth with NCI-H23 lung was 57.9%; in the assay on NCI-H226 lung, 46.7%; in the assay on NCI-H322M lung, 17.7%; in the assay on HOP-62 NSCLC, 23.3%; with NCI-H460 lung it was -4.02% (active); with NCI-H522 lung, 2.05% (active). Further, the growth in the assay with A549/ATCC NSCLC was 10.7%; in the assay with 786-0 renal, -19.7% (active); in the assay on COLO 205 colon, -79% (active); in the assay on DU-145 prostate it was 37%; with K-562 leukemia, -46.5% (active); in the assay with MALME-3M melanoma it was -93% (active). For the same compound, the growth with MDA-MB-231 breast is -50.3% (active); in the assay with SF-268 CNS it was 26%; with SF-295 CNS, 28.3%; in the assay with SF-539 CNS, -91.7% (active); in the assay on UACC-257 melanoma, -81.1% (active); in the assay on M14 melanoma it was -81.9% (active).

Take `CCN(CCNc1cc(OC)cc2cccnc12)CCc1ccccc1`: the growth in the assay on NCI-H23 lung was 78.1%; with NCI-H226 lung, 86.2%; with NCI-H322M lung it was 108%; in the assay with HOP-62 NSCLC, 64.9%; with NCI-H460 lung, 86%; in the assay on NCI-H522 lung it was 63.7%. For the same compound, the growth with A549/ATCC NSCLC was 74.4%; in the assay with 786-0 renal, 87.2%; in the assay with COLO 205 colon, 68.8%; in the assay on DU-145 prostate it was 101%; with MALME-3M melanoma, 108%; with MDA-MB-231 breast, 70.7%. The growth in the assay with SF-268 CNS was 84%; with SF-295 CNS, 83.5%; in the assay on SF-539 CNS it was 97.6%; in the assay on UACC-257 melanoma, 77.8%; in the assay on M14 melanoma, 93.4%.

On to `CC(C)[N+](C)(CCOC(COc1ccccc1)COc1ccccc1)C(C)C`, for which the growth with NCI-H23 lung is 84.1%; in the assay on NCI-H226 lung, 91.2%; in the assay on NCI-H322M lung, 101%; with HOP-62 NSCLC, 98.6%; in the assay with NCI-H460 lung, 106%; in the assay with A549/ATCC NSCLC, 92.5%. For the same compound, the growth in the assay with 786-0 renal is 102%; with COLO 205 colon, 67.9%; in the assay with DU-145 prostate, 106%; in the assay with K-562 leukemia, 53%; in the assay with MALME-3M melanoma, 105%; in the assay on MDA-MB-231 breast, 98%. Further, the growth is 94.5% in the assay on SF-268 CNS; 98.9% with SF-295 CNS; 100% with SF-539 CNS; 78.7% in the assay with UACC-257 melanoma; 100% in the assay on M14 melanoma.

Take `C=CCn1c(SCC(=O)Nc2ccc(C(=O)/C=C/c3cc(OC)c(OC)c(OC)c3)cc2)nnc1-c1cc(-c2ccc(S(C)(=O)=O)cc2)nc2ccccc12`: the growth with NCI-H23 lung was 85.6%; in the assay with NCI-H226 lung it was 85.3%; in the assay on NCI-H322M lung, 93.5%; with HOP-62 NSCLC, 111%; in the assay with NCI-H460 lung it was 97.2%; with NCI-H522 lung, 86.5%. Further, the growth with A549/ATCC NSCLC is 99.4%; with 786-0 renal, 93.6%; in the assay on COLO 205 colon it was 111%; in the assay on DU-145 prostate it was 94.5%; in the assay on K-562 leukemia, 50.5%; in the assay on MALME-3M melanoma, 89.3%. The growth was 77.7% in the assay with MDA-MB-231 breast; 60.9% with RXF 393 renal; 86.9% in the assay on SF-268 CNS; 97.4% with SF-295 CNS; 86% in the assay on SF-539 CNS; 102% in the assay with UACC-257 melanoma. The growth in the assay on M14 melanoma is 88.8%.

Consider `O=C(/C=C\c1ccc(OCCCCCC[P+](c2ccccc2)(c2ccccc2)c2ccccc2)cc1)c1ccc2c(c1)OCCO2`, for which the growth with NCI-H23 lung was 3.95% (active); in the assay on NCI-H226 lung it was -0.25% (active); in the assay on NCI-H322M lung it was 22.3%; in the assay with HOP-62 NSCLC, -21.8% (active); in the assay with NCI-H460 lung, -12.4% (active); in the assay with NCI-H522 lung it was -6.94% (active). In addition, the growth in the assay on A549/ATCC NSCLC was 12.1%; in the assay on 786-0 renal it was 5.76% (active); in the assay with COLO 205 colon, -58.6% (active); with DU-145 prostate, 6.93% (active); with K-562 leukemia, 2.43% (active); with MALME-3M melanoma it was -15.3% (active). Besides, the growth is 2.28% (active) with MDA-MB-231 breast; -4.06% (active) in the assay on SF-268 CNS; -17.4% (active) in the assay on SF-295 CNS; 3.93% (active) in the assay on SF-539 CNS; -5.23% (active) in the assay on UACC-257 melanoma; -3.09% (active) in the assay on M14 melanoma.

As to `O=C(NCCc1ccccn1)OCc1nc2nc(Cl)nc(N3CCOCC3)c2[nH]1`, the growth is 37.6% in the assay with NCI-H23 lung; -53.2% (active) in the assay on NCI-H226 lung; 43.9% in the assay on NCI-H322M lung; 27.3% with HOP-62 NSCLC; 3.35% (active) in the assay with NCI-H460 lung; -34.4% (active) in the assay with NCI-H522 lung. The growth in the assay with A549/ATCC NSCLC was 43.5%; with 786-0 renal, 13.9%; in the assay with COLO 205 colon, 17.2%; in the assay on DU-145 prostate, 12%; in the assay on K-562 leukemia, 0.32% (active); with MALME-3M melanoma, 67.8%. For the same compound, the growth in the assay with MDA-MB-231 breast was 28.5%; with SF-268 CNS, 24.3%; with SF-295 CNS, 91.4%; with SF-539 CNS, -13.4% (active); in the assay with UACC-257 melanoma it was 30.6%; with M14 melanoma, 4.12% (active).

Turning to `O=S(=O)(NCCCNc1nccc(-c2c(-c3ccc(F)c(O)c3)nc3sccn23)n1)c1ccc(F)cc1`, the growth was 2.45% (active) in the assay with NCI-H23 lung; 11% in the assay on NCI-H226 lung; 5.97% (active) in the assay on NCI-H322M lung; 19.9% in the assay with HOP-62 NSCLC; 6.31% (active) with NCI-H460 lung; 10.2% in the assay with A549/ATCC NSCLC. For the same compound, the growth is 14.1% in the assay on 786-0 renal; 11.5% in the assay with COLO 205 colon; 11.5% with DU-145 prostate; 3.41% (active) in the assay on K-562 leukemia; -14.7% (active) in the assay with MALME-3M melanoma; -23.1% (active) with MDA-MB-231 breast. The growth was 9.56% (active) with SF-268 CNS; -12.1% (active) in the assay with SF-295 CNS; 18.5% with SF-539 CNS; -10% (active) in the assay on UACC-257 melanoma; 6.75% (active) in the assay with M14 melanoma.
